Screens from PubChem.
Hits are enriched below; roughly 10% of the tested compounds scored in any of these assays.
HPGD inh: HPGD (human) dehydrogenase inhibition | P15428 | purified HPGD, NADH fluorescence kinetic, PGE2 substrate | Potency, µM, inactives show top-dose activity change, negative = inhibition, usual class: inhibitors | actives 4.3% (n = 150,000) | AID 894; also: potency is read from the fitted curve at half-maximal effect
Target sequence (P15428 whole entry, looked up): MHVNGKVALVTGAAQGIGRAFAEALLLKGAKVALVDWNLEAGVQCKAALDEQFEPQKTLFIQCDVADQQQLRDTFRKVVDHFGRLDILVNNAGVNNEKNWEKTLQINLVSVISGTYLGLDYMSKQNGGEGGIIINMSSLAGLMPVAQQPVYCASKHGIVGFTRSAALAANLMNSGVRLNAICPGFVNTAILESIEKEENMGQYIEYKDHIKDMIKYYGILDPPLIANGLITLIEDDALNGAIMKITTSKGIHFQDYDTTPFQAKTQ
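NADH formation kinetics: reaction with 30 uM PGE2 and 1 mM NAD+ (final), 20 nM enzyme, Tris-HCl pH 8 with Tween 20, after 15 min compound preincubation at room temperature. Fluorescence change, last versus first of five reads.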
PNC assembly inh: blocks assembly of the perinucleolar compartment | actives 3.1% (n = 140,000) | activity change (PNC), negative = inhibition, % at 10 µM | PC3M PTB-GFP, PNC prevalence imaging, 16 h; active compounds read low;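 active = readout at or below -70, meaning at least 70% loss of cells showing the perinucleolar compartment, a nuclear body marking cancer cells; inconclusive = readout between -30 and a set limit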;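 also: plate controls were DMSO wells for no effect and camptothecin positive control wells for full effect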
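Compounds are pinned in duplicate onto adhered PC3M cells stably expressing GFP-tagged PTB and incubated 16 h at 37 C. Cells are then fixed, nuclei stained with Hoechst, and PNC-positive cells counted.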
12-hLO inh: blocks human 12-lipoxygenase activity; Potency, µM (doses to about 57.1 µM), for the others: top-dose activity change, negative = inhibition, actives largely listed as inhibitors; AID 1452; purified 12-hLO, xylenol orange hydroperoxide absorbance; actives 0.12% (n = 150,000); active = well fitted inhibition curve with a large enough effect; inconclusive = small, poorly fitted or top-dose-only effect; also: potency is read from the fitted curve at half-maximal effect; nearly all actives have a fitted effect of over 55% in size
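150 nM 12hLO, 25 mM Hepes pH 7.0 + 0.01% Triton X-100; cpd preinc 15 min RT; 40 uM arachidonic acid, 30 min RT; Fe-XO 30 min; A573/A405 ratio as read-out.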
ALDH1A1 block: blocks purified human ALDH1A1 activity. Purified ALDH1A1, NADH fluorescence, propionaldehyde substrate. actives 7.3% (n = 220,000). P00352. Potency, µM (doses to about 75.3 µM), for the others: at the top dose activity, negative = inhibition, most hits filed as inhibitors;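 also: potency is read from the fitted curve at half-maximal effect; plate controls were no enzyme wells and a reference inhibitor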
Target sequence (P00352 whole entry, looked up): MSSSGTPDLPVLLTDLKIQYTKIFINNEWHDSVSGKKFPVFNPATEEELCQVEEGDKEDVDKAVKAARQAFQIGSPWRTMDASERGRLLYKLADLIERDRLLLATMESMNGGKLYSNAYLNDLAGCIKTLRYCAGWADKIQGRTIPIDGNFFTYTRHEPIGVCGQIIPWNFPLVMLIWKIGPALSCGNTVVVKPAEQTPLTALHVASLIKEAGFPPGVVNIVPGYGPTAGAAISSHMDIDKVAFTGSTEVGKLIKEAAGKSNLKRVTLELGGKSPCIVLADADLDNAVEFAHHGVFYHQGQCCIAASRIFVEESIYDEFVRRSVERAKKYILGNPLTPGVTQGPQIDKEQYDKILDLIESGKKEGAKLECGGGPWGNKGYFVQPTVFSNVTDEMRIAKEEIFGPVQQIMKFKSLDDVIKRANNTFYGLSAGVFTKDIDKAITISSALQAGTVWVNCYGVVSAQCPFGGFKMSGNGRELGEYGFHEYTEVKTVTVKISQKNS
LMNA splice mod: modulators of lamin A splicing | HeLa LMNA splicing GFP/RFP minigene ratio, 48 h | Potency, µM (titrated, usually from 46.1 µM), inactives show at the top dose ratio change, negative = inhibition, actives largely listed as inhibitors | actives 0.01% (n = 200,000); active = well fitted inhibition curve with a large enough effect in the signal ratio, with a control signal flat, not every such curve was filed as active; inconclusive = small, poorly fitted or top-dose-only effect, or effect the other way, or a change in a side signal; the % refers to the signal ratio; also: potency is read from the fitted curve at half-maximal effect
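S3 HeLa cells stably expressing lamin A-EGFP splicing minigene plus DsRed2, 600 cells/well, 48 h compound exposure at 37C. Laser-scanning cytometry; analysed as GFP (500-530 nm)/RFP (575-640 nm) total intensity ratio; 0.5% DMSO vehicle.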
The depositor's hits bear a star; ? = inconclusive; . = no result shown; [ ] = another dose, or the depositor's remark. Unless noted, calls follow the shape of the dose curve; as a rule, active = well fitted inhibition curve with a large enough effect (not every such curve was filed as active); inconclusive = small, poorly fitted or top-dose-only effect, or another doubt; inactive = no such curve, though single readings can be large or run the other way. Unless noted, % is scaled to controls: 0 for no effect and ±100 for the full control effect.

SMILES | HPGD inh | PNC assembly inh | 12-hLO inh | ALDH1A1 block | LMNA splice mod
CS(=O)(=O)Nc1cccc(-c2nc(NCc3ccccc3)c3ccccc3n2)c1 | . | . | . | 25.1µM* | ?
Cc1ccc(-n2nnnc2-c2nc3ccccc3s2)cc1 | -28.9% | -134.0* | 2.3% | -0.2% | 3.7%
Cc1sc(-n2c(C)cc(/C=N/n3cnnc3)c2C)c(C#N)c1C | . | 7.7 | -3.0% | 3.98µM* | ?
Cc1noc(C)c1CSc1ccccc1C(=O)N1CCN(c2ccccc2)CC1 | -13.8% | -100.0* | 0.4% | ? | ?
COC(=O)c1ccc(NC(=O)CC2C(=O)N(c3ccccc3)C(=O)N2Cc2cccs2)cc1 (stereo unspecified) | . | . | . | . | -2.2%[46 µM]
COc1ccc(-n2c(Cc3cccn3C)nnc2SCC(=O)NCC2CCCO2)cc1 (stereo unspecified) | -9.2% | -10.0 | 3.6% | -13.3% | -9.2%
CCCCCCCCCCCCCCCC(=O)C(F)(F)F | 0.2% | . | 2.6% | -2.4% | .
CCN(CC)S(=O)(=O)c1ccc(C(=O)Nc2nnc(COC)o2)cc1 | . | . | . | -5.1% | ?
CCCc1cc(-c2n[nH]c(=S)n2CC(C)C)cs1 | ? | -7.3 | -17.4% | 11.2µM* | ?
CCc1ccc2oc(C(=O)NCc3ccncc3)c(C)c2c1 | ? | ? | 1.9% | ? | ?
CSc1sc(C(=O)NN)c2c1C1(CCC2)SCCS1 | . | . | . | 0.447µM* | -5.9%[46 µM]
Cc1cccc(N(C)S(=O)(=O)c2nnc(NC(=O)C(C)Oc3ccccc3)s2)c1 (stereo unspecified) | . | . | . | . | -23.4%[46 µM]
O=C(O)CC[C@@H](NC(=O)c1ccccc1C(=O)O)C(=O)O | . | . | 0.5% | . | .
Cc1ccccc1NC(=O)Cn1nc(-c2ccccc2)nc(Cc2ccccc2)c1=O | . | . | . | . | 15.8%[46 µM]
CCOC(=O)/C(C(=O)Nc1ccc(Cl)cc1Cl)=C1/NC(C)(C)Cc2ccccc21 | -16.8% | -7.7 | -6.2% | 12.6µM* | -8.1%
CCSc1nc(=S)cc(C)[nH]1 | . | . | . | 28.2µM* | ?
Cn1c(Cn2c(=O)sc3ccccc32)nnc1SCc1ccccn1 | . | -4.7 | -3.7% | 2µM* | -1.0%
COC(=O)c1sc2cccc(F)c2c1S(=O)(=O)N1CCN(c2ccc(F)cc2)CC1 | . | . | . | . | -4.1%[46 µM]
O=C(C1Cc2ccccc2O1)N1CCCCC1 (stereo unspecified) | 25.1µM* | 7.1 | -2.5% | -2.7% | 6.3%
COCc1cc(C)nc(OCC(=O)N/N=C/c2ccco2)c1C#N | ? | ? | -3.8% | ? | -0.5%
CCCOc1ccc(N2C(=O)CC(N3CCCC(C(=O)N4CCCC4)C3)C2=O)cc1 (stereo unspecified) | -12.2% | ? | -2.7% | 17.8µM* | -5.5%
CCOC(=O)c1ccc(NC(=O)CSCCC(=O)O)cc1 | . | . | . | 31.6µM* | -1.0%[46 µM]
Cc1cc(/C=C(\C#N)C(=O)Nc2ccccc2)c(C)n1-c1ccc(C(=O)O)cc1 | . | . | . | 1µM* | .
COc1ccc(C(=O)NCC(c2ccc3c(c2)OCO3)N2CCOCC2)cc1OC (stereo unspecified) | . | . | . | . | -11.9%[46 µM]
COC(=O)[C@@]1(Cc2ccc(OC)cc2)[C@H]2c3cc(C(=O)N(C)C)n(Cc4cc(F)c(F)c(F)c4)c3C[C@H]2CN1C(=O)c1ccccc1 | -12.1% | . | -14.4% | -1.3% | .
SMILES | HPGD inh | PNC assembly inh | 12-hLO inh | ALDH1A1 block | LMNA splice mod
COc1cc2c(cc1NC(=S)NC(=O)/C=C/c1ccco1)oc1ccccc12 | -12.0% | 36.7 | -4.6% | 0.2% | -11.5%
CCC(c1nnnn1CCc1ccccc1)N(Cc1ccco1)Cc1cc2c(C)ccc(C)c2[nH]c1=O (stereo unspecified) | -18.4% | 10.6 | -11.4% | 22.4µM* | ?
Cc1ccccc1NC(=S)NNC(=O)c1csc2c1CCC(C)C2 (stereo unspecified) | -8.2% | ? | ? | 20µM* | ?
Cc1ccc(-c2cc(C(=O)NCC3CCCO3)no2)cc1 (stereo unspecified) | 14.1µM* | -1.3 | 1.9% | ? | -7.8%
CCOC(=O)Cc1nnc(NC(=O)CSc2nnc3c4ccccc4n(C(C)C)c3n2)s1 | ? | -16.7 | -2.2% | 28.2µM* | -3.6%
O=C(O)c1ccc(/C=N/NC(=O)c2cc(-c3cccs3)nc3ccccc23)cc1 | ? | -106.7* | -1.0% | ? | -4.1%
O=C(Cn1cc(S(=O)(=O)Cc2ccc(F)cc2)c2ccccc21)NCCc1ccccc1 | . | . | . | . | 4.0%[46 µM]
COC(=O)c1ccccc1NC(=O)c1sc(N)nc1C | . | 3.1 | -0.6% | ? | -1.8%
CC(C)c1nn2c(=O)cc(COC(=O)c3cccc(NC(=O)CCc4ccccc4)c3)nc2s1 | . | . | . | . | 8.5%[46 µM]
O=C1C(Cl)=C(N2CCCCC2)C(=O)N1Cc1ccccc1 | -17.3% | -104.0* | -3.6% | ? | ?
O=C(CCN1C(=O)c2ccccc2C1=O)Nc1sc2c(c1C(=O)NCc1ccco1)CCCC2 | -13.2% | -113.9* | -9.0% | ? | 4.0%
CCCCNc1nc(C)nc2c1nc(-c1ccccc1)n2CCCN(C)C | ? | . | 0.9% | ? | .
CCc1nn2c(=O)cc(COC(=O)c3ccccc3NC(=O)c3ccc(C(C)(C)C)cc3)nc2s1 | . | . | . | . | 5.2%[46 µM]
O=C(CSc1nc2ccccc2c(=O)[nH]1)c1cccs1 | 12.6µM* | ? | -0.7% | -12.4% | ?
COCCn1c(=O)c(-c2cccs2)nc2cnc(N3CCOCC3)nc21 | . | . | . | ? | -0.1%
CCOC(=O)CSc1nc2c(sc3cccc(F)c32)c(=O)n1Cc1ccc(OC)cc1 | . | . | . | . | 16.4%[46 µM]
Cc1nn(Cc2ccccc2)c(Cl)c1C(=O)OCc1nnc(-c2ccccc2)o1 | 12.6µM* | -13.0 | 0.6% | 1.6% | 1.0%
CCC(=O)N1c2nc(C(C)C)nn2C2(CCCCC2)[C@@H]2CCCC[C@@H]21 | . | . | . | . | 5.0%[46 µM]
COc1cc(-c2nc(=S)[nH][nH]2)cc(OC)c1OC | . | . | . | ? | -6.8%[46 µM]
CCOc1ccc(C(=O)CN2CCN(S(=O)(=O)c3ccc(Br)cc3)CC2)cc1 | -5.3% | 6.7 | -15.6% | 22.4µM* | -0.7%
CC(=O)N(C)c1ccc(NC(=O)c2ccccc2C(=O)O)cc1 | -2.6% | -116.6* | -0.9% | ? | 3.3%
Cc1ccc(-c2nnc3sc(C4COc5ccccc5O4)nn23)cc1 (stereo unspecified) | -27.8% | -26.0 | -9.5% | ? | -8.9%
O=C(COc1ccccc1Cl)N(Cc1ccco1)C1CCS(=O)(=O)C1 (stereo unspecified) | . | -111.1* | 0.1% | 23.9% | -1.1%
N[C@@](C(=O)O)(c1ccc(P(=O)(O)O)cc1)C1CC1 | -7.1% | . | -3.8% | 0.0% | .
CCOC(=O)c1ccc(NC(=O)Cn2ncc(Cl)c(Cl)c2=O)cc1 | -9.8% | 15.1 | -1.4% | 28.2µM* | -3.3%
O=C(NCc1ccc2c(c1)OCO2)c1ccc2c(c1)N(Cc1cccc(Cl)c1)C(=O)c1ccccc1S2=O (stereo unspecified) | . | . | . | . | 3.8%[46 µM]
